From PubChem BioAssay
Activity calls are given as the source filed them.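 The calls were made as follows, unless noted: active = NADPH fluorescence slope more negative than the mean of all samples by about 3 SD, 99.7% confidence; inactive = the rest.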

target: Voltage-gated potassium channel subunit beta-2 (Rattus norvegicus) (UniProt P62483); assay: inhibitors of rat Kvbeta2 reductase activity – biochemical, NADPH fluorescence, primary screen (AID 622;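 active = fluorescence slope higher than the sample average by over 3 SD, cut at about -0.22 in these data, passing the limit was not always enough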;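 also: slope of raw intensity against log time taken from 70 to 1610 s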); details: recombinant KvBeta, 4-cyanobenzaldehyde reduction, at 10 µM, active compounds read high
Sequence (P62483 whole entry, looked up): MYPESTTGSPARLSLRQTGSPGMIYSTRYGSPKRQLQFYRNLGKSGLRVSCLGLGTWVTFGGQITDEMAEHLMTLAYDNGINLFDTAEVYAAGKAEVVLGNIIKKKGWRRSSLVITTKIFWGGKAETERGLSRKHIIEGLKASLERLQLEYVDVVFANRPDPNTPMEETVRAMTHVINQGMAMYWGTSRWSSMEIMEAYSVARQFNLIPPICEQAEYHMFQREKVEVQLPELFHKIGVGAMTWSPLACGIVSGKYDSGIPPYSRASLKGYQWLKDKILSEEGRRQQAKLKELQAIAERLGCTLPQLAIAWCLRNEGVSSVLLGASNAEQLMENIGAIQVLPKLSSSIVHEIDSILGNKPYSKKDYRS

| SMILES | fluorescence slope |
| --- | --- |
| Cc1ccc(-c2nnc3c4ccccc4c(C)nn23)cc1S(=O)(=O)N1CCN(C)CC1 | -0.592 (inactive) |
| CCN(CC)CCCNC1CCS(=O)(=O)C1 (stereo not drawn) | -0.502 (inactive) |
| CN(C)CCCN1C(=O)c2oc3ccc(Cl)cc3c(=O)c2C1c1cccnc1 (stereo not drawn) | -0.546 (inactive) |
| COc1ccc(CCn2c(-c3ccco3)nc3ccccc3c2=O)cc1OC | -0.402 (inactive) |
| O=C(CSc1nnc(-c2ccccc2)o1)N1CCc2ccccc2C1 | -0.382 (inactive) |
| Cc1ccccc1NS(=O)(=O)c1cc(C(=O)N2CCCC2)ccc1C | -0.601 (inactive) |
| Nc1c(C(=O)NCc2ccco2)nnn1Cc1ccccc1 | -0.399 (inactive) |
| O=C(NCC(c1cccnc1)N1CCN(c2ccc(F)cc2)CC1)OCc1ccccc1 (stereo not drawn) | -0.605 (inactive) |
| CCc1nnc(NC(=O)c2ccc(S(=O)(=O)NCC(C)C)cc2)s1 | -0.491 (inactive) |
| O=C(CCNS(=O)(=O)c1ccc(Br)s1)N1CCCCC1 | -0.494 (inactive) |
| CCCn1c(SCC(=O)NC(C)(C)C)nnc1C(C)C | -0.537 (inactive) |
| CC(CN1CCCCC1)OC(=O)c1ccc2c(c1)OCO2 (stereo not drawn) | -0.586 (inactive) |
| CC(C)(C)NC(=O)Cn1nnnc1-c1nonc1N | -0.618 (inactive) |
| CC1(C)CC(=O)C(C=NCc2ccc3c(c2)OCO3)=C(O)C1 | -0.459 (inactive) |
| CN1CCN(c2nc(-c3ccncc3)nc3ccccc23)CC1 | -0.41 (inactive) |
| COc1ccc(S(=O)(=O)NCc2ccc(C(=O)O)cc2)cc1 | -0.624 (inactive) |
| COc1ccc(CC(=O)Nc2ccc(OC)c(NC(=O)c3ccco3)c2)cc1 | -0.417 (inactive) |
| COc1ccc(NC(=O)C23CCC(C)(C(=O)C2)C3(C)C)cc1 (stereo not drawn) | -0.6 (inactive) |
| Cc1ccc(-c2nc3cc(N)ccc3o2)cc1 | -0.0326 (active) |
| COc1cccc(C(=O)Nc2ccc(NC(C)=O)cn2)c1 | -0.469 (inactive) |

| SMILES | fluorescence slope |
| --- | --- |
| Cc1cnc(C(=O)Nc2ccc(N3CCN(C(=O)OC(C)(C)C)CC3)cc2)cn1 | -0.636 (inactive) |
| O=C(CSc1nnnn1C1CCCC1)NCc1ccc2c(c1)OCO2 | -0.475 (inactive) |
| CCC(C)(C(=O)NC1CCCC1)N(Cc1cccs1)C(=O)Cc1cccs1 (stereo not drawn) | -0.473 (inactive) |
| CCOc1ccc2c(c1)n(CO)c(=S)n2CO | -0.498 (inactive) |
| CCn1c(CSc2nnc(-c3cccnc3)n2-c2ccccc2C)nc2cc(C(=O)O)ccc21 | -0.509 (inactive) |
| CCOC(=O)NC(=O)CSc1nnnn1-c1ccc(Cl)cc1 | -0.297 (inactive) |
| Nn1cc(-c2ccccc2)nc1SCC(=O)N1CCN(S(=O)(=O)c2ccccc2)CC1 | -0.421 (inactive) |
| COC(=O)C1=C(N)Oc2cc(C)n(Cc3ccncc3)c(=O)c2C1c1cccnc1 (stereo not drawn) | -0.479 (inactive) |
| COC(=O)C1CCN(C(=O)CN2C(=O)NC(CCc3ccccc3)C2=O)CC1 (stereo not drawn) | -0.542 (inactive) |
| O=C(CSc1nnc(C2COc3ccccc3O2)o1)N1CCCc2ccccc21 (stereo not drawn) | -0.298 (inactive) |
| CN(C)S(=O)(=O)N1CCN(C(=O)N(c2ccccc2)c2ccccc2)CC1 | -0.366 (inactive) |
| COCC(C)NC(=O)CCS(=O)(=O)c1nc(-c2ccc(OC)cc2)cc(C(F)(F)F)n1 (stereo not drawn) | -0.323 (inactive) |
| O=C(NCc1cccnc1)c1ccc(Cl)c(Cl)c1 | -0.639 (inactive) |
| CCN(CC)CCOC(=O)c1cccc(OC)c1 | -0.638 (inactive) |
| CN1CCN(c2ncnc3c2cnn3-c2ccc(Cl)cc2)CC1 | -0.591 (inactive) |
| NC(=O)C1CCN(C(=O)c2cc3n(n2)C(C(F)(F)F)CC(c2ccco2)N3)CC1 (stereo not drawn) | -0.543 (inactive) |
| CC(C)(C)c1ccc2c(c1)OCC(C(=O)O)O2 (stereo not drawn) | -0.547 (inactive) |
| Cc1cc(C)c2c(n1)nn1c(NCCCN3CCOCC3)cc(C)nc21 | -0.509 (inactive) |
| Cc1n[nH]c(C)c1N1C(=O)c2cccc3cc(Br)cc(c23)C1=O | -0.375 (inactive) |

target: Voltage-gated potassium channel subunit beta-2 (Rattus norvegicus) (UniProt P62483); assay: enhancers of rat Kvbeta2 NADPH turnover – biochemical, NADPH fluorescence, primary screen (AID 623); details: Recombinant KvBeta, NADPH fluorescence decrease slope, 10 min; at 10 µM; active compounds read low;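 also: fluorescence intensity change per second fitted from 20 to 320 s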

| SMILES | NADPH fluorescence slope |
| --- | --- |
| Cc1ccc(-c2nnc3c4ccccc4c(C)nn23)cc1S(=O)(=O)N1CCN(C)CC1 | -2.9e-05 (inactive) |
| CCN(CC)CCCNC1CCS(=O)(=O)C1 (stereo not drawn) | -6.6e-05 (inactive) |
| CN(C)CCCN1C(=O)c2oc3ccc(Cl)cc3c(=O)c2C1c1cccnc1 (stereo not drawn) | -5.3e-05 (inactive) |
| COc1ccc(CCn2c(-c3ccco3)nc3ccccc3c2=O)cc1OC | -6.5e-05 (inactive) |
| O=C(CSc1nnc(-c2ccccc2)o1)N1CCc2ccccc2C1 | -6.2e-05 (inactive) |
| Cc1ccccc1NS(=O)(=O)c1cc(C(=O)N2CCCC2)ccc1C | -3.9e-05 (inactive) |
| Nc1c(C(=O)NCc2ccco2)nnn1Cc1ccccc1 | -4.5e-05 (inactive) |
| O=C(NCC(c1cccnc1)N1CCN(c2ccc(F)cc2)CC1)OCc1ccccc1 (stereo not drawn) | 7e-06 (inactive) |
| CCc1nnc(NC(=O)c2ccc(S(=O)(=O)NCC(C)C)cc2)s1 | -3.9e-05 (inactive) |
| O=C(CCNS(=O)(=O)c1ccc(Br)s1)N1CCCCC1 | -3.4e-05 (inactive) |
| CCCn1c(SCC(=O)NC(C)(C)C)nnc1C(C)C | -0.000121 (inactive) |
| CC(CN1CCCCC1)OC(=O)c1ccc2c(c1)OCO2 (stereo not drawn) | -3.4e-05 (inactive) |
| CC(C)(C)NC(=O)Cn1nnnc1-c1nonc1N | -4.6e-05 (inactive) |
| CC1(C)CC(=O)C(C=NCc2ccc3c(c2)OCO3)=C(O)C1 | 3.1e-05 (inactive) |
| CN1CCN(c2nc(-c3ccncc3)nc3ccccc23)CC1 | -3.7e-05 (inactive) |
| COc1ccc(S(=O)(=O)NCc2ccc(C(=O)O)cc2)cc1 | -2.6e-05 (inactive) |
| COc1ccc(CC(=O)Nc2ccc(OC)c(NC(=O)c3ccco3)c2)cc1 | 9.4e-05 (inactive) |
| COc1ccc(NC(=O)C23CCC(C)(C(=O)C2)C3(C)C)cc1 (stereo not drawn) | 6.7e-07 (inactive) |
| Cc1ccc(-c2nc3cc(N)ccc3o2)cc1 | -3.4e-05 (inactive) |
| COc1cccc(C(=O)Nc2ccc(NC(C)=O)cn2)c1 | -5.3e-05 (inactive) |

| SMILES | NADPH fluorescence slope |
| --- | --- |
| Cc1cnc(C(=O)Nc2ccc(N3CCN(C(=O)OC(C)(C)C)CC3)cc2)cn1 | -3.5e-05 (inactive) |
| O=C(CSc1nnnn1C1CCCC1)NCc1ccc2c(c1)OCO2 | -4.8e-05 (inactive) |
| CCC(C)(C(=O)NC1CCCC1)N(Cc1cccs1)C(=O)Cc1cccs1 (stereo not drawn) | -0.000168 (inactive) |
| CCOc1ccc2c(c1)n(CO)c(=S)n2CO | -4.8e-05 (inactive) |
| CCn1c(CSc2nnc(-c3cccnc3)n2-c2ccccc2C)nc2cc(C(=O)O)ccc21 | -0.000162 (inactive) |
| CCOC(=O)NC(=O)CSc1nnnn1-c1ccc(Cl)cc1 | 4.2e-05 (inactive) |
| Nn1cc(-c2ccccc2)nc1SCC(=O)N1CCN(S(=O)(=O)c2ccccc2)CC1 | 4.3e-05 (inactive) |
| COC(=O)C1=C(N)Oc2cc(C)n(Cc3ccncc3)c(=O)c2C1c1cccnc1 (stereo not drawn) | -7e-05 (inactive) |
| COC(=O)C1CCN(C(=O)CN2C(=O)NC(CCc3ccccc3)C2=O)CC1 (stereo not drawn) | -2.6e-05 (inactive) |
| O=C(CSc1nnc(C2COc3ccccc3O2)o1)N1CCCc2ccccc21 (stereo not drawn) | -4e-06 (inactive) |
| CN(C)S(=O)(=O)N1CCN(C(=O)N(c2ccccc2)c2ccccc2)CC1 | -2e-09 (inactive) |
| COCC(C)NC(=O)CCS(=O)(=O)c1nc(-c2ccc(OC)cc2)cc(C(F)(F)F)n1 (stereo not drawn) | -2.1e-05 (inactive) |
| O=C(NCc1cccnc1)c1ccc(Cl)c(Cl)c1 | -5.9e-06 (inactive) |
| CCN(CC)CCOC(=O)c1cccc(OC)c1 | -2.4e-05 (inactive) |
| CN1CCN(c2ncnc3c2cnn3-c2ccc(Cl)cc2)CC1 | 1.6e-05 (inactive) |
| NC(=O)C1CCN(C(=O)c2cc3n(n2)C(C(F)(F)F)CC(c2ccco2)N3)CC1 (stereo not drawn) | 1.2e-05 (inactive) |
| CC(C)(C)c1ccc2c(c1)OCC(C(=O)O)O2 (stereo not drawn) | 5.5e-05 (inactive) |
| Cc1cc(C)c2c(n1)nn1c(NCCCN3CCOCC3)cc(C)nc21 | -1.9e-05 (inactive) |
| Cc1n[nH]c(C)c1N1C(=O)c2cccc3cc(Br)cc(c23)C1=O | -7.7e-05 (inactive) |
